Among the data in PubChem BioAssay are z-score and composite z-score values, retold here.

The nature of assay [1]: E. coli DRC41 culture turbidity changes, primary screen, E. coli filamentation inducer project, strain DRC41, OD650, 48 h (AID 1152).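 Further: E. coli MC1000 strain DRC41 lacking acrAB efflux pump and sulA.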 The following applies: E. coli DRC41 (acrAB sulA), higher = more signal, called active from +8 up or from −8 down.
Assay [2] in a line: small-molecule binders of probe aLefty1, primary screen, biochemical, small-molecule microarray, 635/667 nm fluorescence (AID 1153).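 Further: score merges spot fluorescence with signal-to-noise ratio from the scanned slide images.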 The following applies: higher = more signal.
Assay [3] in a line: PSAC antagonists in infected red cells, primary screen, cell-based, P. falciparum Indochina, OD700, 1 h (AID 1154). The following applies: P. falciparum Indochina infected RBC osmotic lysis, higher = more signal, called active from +8 up or from −8 down.
Assay [4] is described as follows: PSAC antagonists in infected red cells, primary screen, cell-based, P. falciparum Indochina, OD700, 2 h (AID 1155).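 Further: lysis reports solute entry through the parasite surface anion channel PSAC; channel blockers reduce lysis of infected cells.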 The following applies: P. falciparum Indochina infected erythrocytes, osmotic lysis OD700; higher = more signal, called active from +8 up or from −8 down.
Assay [5] in a line: osmotic lysis modulators in infected erythrocytes, primary screen, PSAC antagonist project, cell-based, P. falciparum Indochina, OD700, 3 h (AID 1156). The following applies: higher = more signal, called active from +8 up or from −8 down.
Assay [6] can be described thus: PSAC antagonists in infected red cells, primary screen, cell-based, P. falciparum Indochina, OD700, 18 h (AID 1157). The following applies: P. falciparum Indochina infected erythrocytes, osmotic lysis OD700, 18 h; higher = more signal, called active from +8 up or from −8 down.
Assay [7] is described as follows: modulators of S6 phosphorylation in cells, primary screen, cell-based, A549, cytoblot, luminescence, serum-stimulated (AID 1158).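 Further: serum-stimulated A549 lung adenocarcinoma cells; signal is phosphorylated S6 detected by cytoblot immunostaining with HRP secondary.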 The following applies: A549 phospho-S6 cytoblot, 5 h, higher = more signal.
The target of assay [8] is NADPH oxidase 2 (Homo sapiens) (UniProt P04839). As to the kind of experiment: NOX2-dependent H2O2 signal modulators, primary screen, NOX inhibitor project, cell-based, HEK293-NOX2, PMA-stimulated, Amplex Red fluorescence (AID 1159). Further: test concentration not given here. The following applies: 45 min, higher = more signal, called active from +8 up or from −8 down.
Assay [9] concerns the target NADPH oxidase 4 (Homo sapiens) (UniProt Q9NPH5). Put plainly: NOX4-dependent H2O2 signal modulators, primary screen, NOX inhibitor project, cell-based, HEK293-NOX4, tetracycline-induced, Amplex Red fluorescence (AID 1160). The following applies: 45 min, higher = more signal, called active from +8 up or from −8 down.
Assay [10] concerns the target NADPH oxidase 5 (Homo sapiens) (UniProt Q96PH1). Put plainly: NOX5-dependent H2O2 signal modulators, primary screen, NOX inhibitor project, cell-based, HEK293-NOX5, Amplex Red fluorescence (AID 1161). The following applies: HEK293-NOX5, ionomycin, 45 min, higher = more signal.
A short description of assay [11]: A549 cell viability effects, profiling panel, calcein-AM fluorescence, 48 h, basal (AID 1162). Further: test concentration not given here. The following applies: higher = more signal.
Assay [12] in a line: adipocyte viability effects, profiling panel, cell-based, 3T3-L1 adipocytes, calcein-AM fluorescence, 48 h, basal (AID 1163). Further: test concentration not given here. The following applies: 3T3-L1 adipocytes viability, higher = more signal.
A short description of assay [13]: HepG2 cell viability effects, profiling panel, calcein-AM fluorescence, 48 h, basal (AID 1164). Further: test concentration not given here. The following applies: higher = more signal.
The nature of assay [14]: MM1S cell viability effects, profiling panel, calcein-AM fluorescence, 48 h, basal (AID 1165).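 Further: viability of MM1S multiple myeloma cells under basal unstimulated conditions; test concentration not given here.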 The following applies: higher = more signal.
A short description of assay [15]: basal RPMI8226 viability, no added stimulus, profiling panel, cell-based, calcein-AM fluorescence, 48 h, PK04 Diversity Set (AID 1166).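 Further: cells grown under basal conditions without added stimulus; test concentration not given here.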 The following applies: RPMI8226 myeloma viability, higher = more signal.
A short description of assay [16]: basal HepG2 mitochondrial membrane potential changes, profiling panel, cell-based, JC-1 fluorescence, 24 h, 100 nL compound (AID 1167). Further: test concentration not given here. The following applies: higher = more signal.
Assay [17] can be described thus: basal 3T3-L1 adipocyte mitochondrial potential changes, profiling panel, cell-based, JC-1 fluorescence, 3T3-L1 adipocytes, 24 h, 100 nL compound (AID 1168). Further: test concentration not given here. The following applies: JC-1 mitochondrial fluorescence, higher = more signal, called active from +8 up or from −8 down.
Assay [18] can be described thus: basal RPMI8226 mitochondrial membrane potential changes, profiling panel, cell-based, JC-1 fluorescence, 24 h, 100 nL compound (AID 1169). Further: test concentration not given here. The following applies: RPMI8226 myeloma, JC-1 mitochondrial potential fluorescence, higher = more signal.
A short description of assay [19]: basal MM1S mitochondrial membrane potential changes, profiling panel, cell-based, JC-1 fluorescence, 24 h, 100 nL compound (AID 1170). Further: test concentration not given here. The following applies: higher = more signal.
Assay [20] can be described thus: A549 lung cancer cell viability effects, profiling panel, resazurin fluorescence, 24 h, PK04 Diversity Set (AID 1171). Further: test concentration not given here. The following applies: higher = more signal, called active from +8 up or from −8 down.

Molecules are shown by their SMILES. The source made the active and inactive calls.

Chain of NADPH oxidase 2 (Homo sapiens) (P04839 whole entry, looked up): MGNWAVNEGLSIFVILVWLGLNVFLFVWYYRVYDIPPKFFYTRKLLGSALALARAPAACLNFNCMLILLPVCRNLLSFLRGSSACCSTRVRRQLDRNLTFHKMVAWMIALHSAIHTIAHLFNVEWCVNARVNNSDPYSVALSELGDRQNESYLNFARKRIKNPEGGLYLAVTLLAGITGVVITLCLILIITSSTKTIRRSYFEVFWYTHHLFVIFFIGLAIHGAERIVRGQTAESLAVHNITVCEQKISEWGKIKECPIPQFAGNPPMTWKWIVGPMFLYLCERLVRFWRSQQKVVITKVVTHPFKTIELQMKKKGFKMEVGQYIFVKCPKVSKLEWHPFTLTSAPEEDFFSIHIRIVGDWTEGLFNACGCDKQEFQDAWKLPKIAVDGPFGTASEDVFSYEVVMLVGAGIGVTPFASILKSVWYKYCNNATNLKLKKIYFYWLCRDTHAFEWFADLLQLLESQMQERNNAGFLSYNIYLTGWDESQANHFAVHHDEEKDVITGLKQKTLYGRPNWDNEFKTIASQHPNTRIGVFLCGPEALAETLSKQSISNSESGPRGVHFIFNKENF
Chain of NADPH oxidase 4 (Homo sapiens) (Q9NPH5 whole entry, looked up): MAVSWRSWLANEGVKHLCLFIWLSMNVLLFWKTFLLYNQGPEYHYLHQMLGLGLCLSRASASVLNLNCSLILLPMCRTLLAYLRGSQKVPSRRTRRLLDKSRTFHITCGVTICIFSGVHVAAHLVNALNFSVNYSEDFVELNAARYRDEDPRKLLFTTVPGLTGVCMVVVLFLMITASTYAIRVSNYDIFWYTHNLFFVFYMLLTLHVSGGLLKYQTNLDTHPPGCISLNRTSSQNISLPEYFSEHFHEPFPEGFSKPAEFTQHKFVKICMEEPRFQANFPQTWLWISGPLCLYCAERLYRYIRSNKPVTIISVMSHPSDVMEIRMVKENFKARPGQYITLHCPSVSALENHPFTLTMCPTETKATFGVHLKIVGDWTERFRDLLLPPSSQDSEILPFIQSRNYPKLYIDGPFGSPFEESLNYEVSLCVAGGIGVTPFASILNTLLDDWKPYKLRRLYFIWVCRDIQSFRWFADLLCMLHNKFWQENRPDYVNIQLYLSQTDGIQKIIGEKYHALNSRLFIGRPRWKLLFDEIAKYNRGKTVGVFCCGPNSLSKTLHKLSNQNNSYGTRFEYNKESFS
Chain of NADPH oxidase 5 (Homo sapiens) (Q96PH1 whole entry, looked up): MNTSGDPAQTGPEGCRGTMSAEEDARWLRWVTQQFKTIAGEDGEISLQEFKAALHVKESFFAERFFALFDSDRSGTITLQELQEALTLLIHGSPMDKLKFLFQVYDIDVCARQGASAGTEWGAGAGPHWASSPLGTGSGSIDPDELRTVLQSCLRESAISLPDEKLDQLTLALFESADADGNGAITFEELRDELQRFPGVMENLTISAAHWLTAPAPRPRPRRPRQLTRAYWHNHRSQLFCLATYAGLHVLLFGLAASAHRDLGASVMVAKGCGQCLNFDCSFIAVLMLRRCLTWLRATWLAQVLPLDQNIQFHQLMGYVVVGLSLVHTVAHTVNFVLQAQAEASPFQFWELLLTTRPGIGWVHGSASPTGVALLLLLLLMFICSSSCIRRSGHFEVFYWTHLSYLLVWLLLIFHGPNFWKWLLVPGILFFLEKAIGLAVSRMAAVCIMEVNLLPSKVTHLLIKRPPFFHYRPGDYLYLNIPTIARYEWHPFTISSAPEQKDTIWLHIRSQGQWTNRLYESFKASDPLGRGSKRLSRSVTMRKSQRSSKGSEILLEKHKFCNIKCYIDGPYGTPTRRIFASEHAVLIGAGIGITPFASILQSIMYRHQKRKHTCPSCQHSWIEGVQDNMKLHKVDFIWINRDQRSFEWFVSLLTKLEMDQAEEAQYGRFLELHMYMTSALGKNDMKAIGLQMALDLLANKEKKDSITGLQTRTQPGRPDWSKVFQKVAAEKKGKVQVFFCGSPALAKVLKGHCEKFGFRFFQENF

With `C=CCC(OC(C)=O)[C@@H]1[C@@H](N(Cc2ccc(-c3ccccc3)cc2)C(=O)c2ccc(C)cc2)c2cc(OCCCO)ccc2N1C(=O)Cc1ccc(OC)cc1` (stereo not given in full), the z-score in [1] is 2.25 (inactive); in assay [3], 0.398 (inactive); in [4] it was -1.46 (inactive); in [5], -0.774 (inactive); in [6] it was -1.43 (inactive); in [7], 1.52. Further, the z-score in assay [8] is -0.137 (inactive); in assay [9], 1.01 (inactive); in assay [10], 2.57; in assay [11], 0.837; in [12], 0.705; in [13], 2.23. Moreover, the z-score in assay [14] is 0.711; in assay [15], 0.815; in [16] it was 4.08; in assay [17], -0.172 (inactive); in assay [18], 0.768; in assay [19], -0.496. Moreover, the z-score in [20] was 0.267 (inactive). The compound also came in with a composite z-score in [2] of -0.0937.

Take `O=C1OCCC/C=C\[C@H]2OC34C=CCN(Cn5nnc6ccccc65)C(=O)[C@H]3N(CCCO)C(=O)[C@@H]4C12` (stereo not given in full): the z-score was 0.0048 (inactive) in [1]; 1.16 (inactive) in [3]; 0.614 (inactive) in assay [4]; -0.443 (inactive) in assay [5]; 0.261 (inactive) in assay [6]; 1.16 in assay [7]. The z-score in assay [8] was 0.821 (inactive); in assay [9] it was 0.689 (inactive); in [10], 2.02; in [11], -0.745; in assay [12] it was 0.737; in [13], -0.395. In addition, the z-score was 1.25 in [14]; -0.284 in assay [15]; -0.313 in assay [16]; 1.16 (inactive) in assay [17]; -0.0773 in assay [18]; -0.73 in assay [19]. In addition, the z-score in assay [20] is 0.651 (inactive). The composite z-score in assay [2] came out at 0.123.

Take `O=C1[C@H]2C=C(Br)[C@H](C[C@@H]2OCCOCCO)[C@@]12CO2`: the z-score is -0.927 (inactive) in assay [1]; 0.658 (inactive) in [3]; 0.276 (inactive) in [4]; -0.0195 (inactive) in assay [5]; 0.0588 (inactive) in assay [6]; -0.391 in assay [7]. The z-score was 1.36 (inactive) in [8]; 0.561 (inactive) in [9]; 0.0214 in [10]; -0.43 in assay [11]; -0.577 in assay [12]; -0.96 in assay [13]. The z-score in [14] was -0.368; in assay [15], -0.674; in assay [16], -1.33; in assay [17], -0.454 (inactive); in assay [18] it was 0.406; in assay [19], -0.137. In addition, in assay [20], the z-score is -0.274 (inactive). In [2], this compound registered a composite z-score of -0.276.

`CC1CC/C=C\[C@H]2OC34C=CCN(c5ccc6ccccc6c5)C(=O)[C@H]3N(CCCCCO)C(=O)[C@@H]4C2C(=O)O1` (stereo not given in full): the z-score was -0.557 (inactive) in assay [1]; 0.157 (inactive) in assay [3]; 0.222 (inactive) in assay [4]; -0.0324 (inactive) in assay [5]; 0.0382 (inactive) in [6]; 0.455 in [7]. Moreover, the z-score in assay [8] is 0.718 (inactive); in assay [9], -0.265 (inactive); in [10], 1.7; in assay [11], 0.111; in [12] it was 0.956; in [13], 0.778. In addition, the z-score was 1.68 in assay [14]; -0.823 in assay [15]; -0.684 in assay [16]; -0.381 (inactive) in assay [17]; 1.1 in [18]; 0.401 in [19]. The z-score in assay [20] was -0.292 (inactive). Further, in assay [2], the composite z-score is -0.427.
